Measurements reported in PubChem BioAssay AID449762 (Southern Research Specialized Biocontainment Screening …, 2010).
Hit rate of the full screen: of about 330,000 compounds, about 1,900 (0.58%) were called active. Another 4% or so got no clear call; they are omitted. No stated cut-off is given here; in the data, inconclusive means inhibition above about 70% without an active follow-up result; inactive means below that. Only a sample is shown. Measured potencies and affinities stand elsewhere.

Experiment: M. tuberculosis growth inhibition, HTS (AID 449762);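 further: bacterial growth assessed after seven days of incubation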
Details: M. tuberculosis H37Rv growth inhibition, 7H9 media; at 25 µM; stronger effect = higher value

SMILES | inhibition
O=C(CCN1CCCC1)Nc1ccccc1 | 22.9% (inactive)
Cc1ccc(C)c(N2CCN(C(=S)Nc3ccc4nc(N5CCOCC5)cc(C)c4c3)CC2)c1 | -4.9% (inactive)
Cc1cc(N2CCN(C)CC2)nc2ccc(NC(=S)N3CCCCCC3)cc12 | 3.75% (inactive)
CCN(CCCNC(=O)CNC(=O)c1nn(-c2ccc(OC)cc2)c(=O)c2ccccc12)c1cccc(C)c1 | 8.46% (inactive)
Cc1cc2c(cc1C)CSC(c1ccc3ccccc3c1O)SC2 | -4.57% (inactive)
Cc1cc2c(cc1C)CSC(c1ccccc1O)SC2 | 13.6% (inactive)
CCOc1ccc2oc(=O)cc(CN3CCN(C(=O)c4ccco4)CC3)c2c1 | 4.6% (inactive)
Cc1ccc[n+](CC(=O)/C=C2\N(C)c3ccccc3C2(C)C)c1 | -2.49% (inactive)
Cn1c(N)c(C(=O)COC(=O)c2ccco2)c(=O)n(C)c1=O | 1.11% (inactive)
CN1/C(=C\C(=O)C[n+]2cccc(C(N)=O)c2)C(C)(C)c2ccccc21 | 0.09% (inactive)
CN1/C(=C\C(=O)COC(=O)c2ccco2)C(C)(C)c2ccccc21 | 0.58% (inactive)
Cn1c(N)c(C(=O)COC(=O)c2ccc(Br)o2)c(=O)n(C)c1=O | 1.58% (inactive)
CN1/C(=C\C(=O)COC(=O)c2ccc(O)cc2)C(C)(C)c2ccccc21 | -3.13% (inactive)
COc1ccc(Cl)cc1NC(=O)CSc1nnc(-c2ccco2)o1 | -2.66% (inactive)
O=C(OCC(=O)N1CCCCC1)c1c[nH]c(=O)[nH]c1=O | -1.77% (inactive)
COc1ccccc1C(=O)NC(CCSC)C(=O)NNC(=O)c1ccccc1O (centres undefined) | -6.8% (inactive)
CC(C)(C)C(=O)O/N=C(\N)c1ccc(Oc2cc(Cl)cc(Cl)c2)c([N+](=O)[O-])c1 | 0.8% (inactive)
CCCCN1CC(O)=C(c2nc3ccccc3[nH]2)C1=N | -10.6% (inactive)
COc1ccc(NC(=O)N(C)C[C@H]2Oc3ccc(NC(=O)Cc4ccccc4)cc3C(=O)N([C@H](C)CO)C[C@@H]2C)cc1 | -4.97% (inactive)
COc1ccc(C(=O)NCC(c2ccc3c(c2)OCO3)N2CCN(c3ccc(OC)cc3)CC2)cc1 (centres undefined) | 7.52% (inactive)
O=C(COc1ncnc2cc([N+](=O)[O-])ccc12)NC1CCCCC1 | -3.77% (inactive)
CCOC(=O)c1ccc(NC(=O)CSc2nc(C)nc3c2c(=O)n(C)c(=O)n3C)cc1 | -9.19% (inactive)
CCCC/C(=N/O)c1c(C)[nH]c2ccccc12 | -0.42% (inactive)
CCc1sc2nc(SCC(=O)Nc3cc(C)on3)n(-c3cccc(OC)c3)c(=O)c2c1C | -0.05% (inactive)
